Experimental data as given in PubChem BioAssay AID1159580 (chemical genetic matrix, 2015).
“And” between values parts separate entries of the source, which are not always exact repeats. Equal values may be shown once. In all, about 5,500 compounds went through this assay and about 2,000 (36%) were called active. About 18% were inconclusive and are not listed. Cut-off read from the data, not from the text of the source: active = normalized growth mostly below about 0.91 (no sharp cut-off); inconclusive = no clear call, values can overlap the other calls; inactive = mostly above about 0.92. The list shows a part of the results.

Assay: chemical genetic growth profiling, strain panel (AID 1159580);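 note: tested at 20 µM; growth read once vehicle control cultures reached saturation at 30 °C; 1 = growth at the plate median or of vehicle wells; lower values mean less growth of the strain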
Conditions: S. cerevisiae deletion strains, growth OD

Measured: normalized growth

COc1cc2occc2c2oc(=O)ccc12
active: locus YDL192W, strain arf1, active compounds read low 0.887 | locus YDR101C, strain arx1, active compounds read low 0.897 | locus YDR195W, strain ref2 1.29 [resistant] | locus YER155C, strain BEM2 (second series), active compounds read low 0.821 | locus YJL129C, strain trk1, active compounds read low 1.17 [resistant] | locus YKR001C, strain vps1, active compounds read low 0.877 | locus YLR320W, strain mms22, active compounds read low 0.857 | locus YLR357W, strain rsc2, active compounds read low 1.16 [resistant] | locus YLR371W, strain rom2, active compounds read low 0.861 | locus YML032C, strain rad52, active compounds read low 0.836 | locus YNL248C, strain rpa49, active compounds read low 0.681 | locus YOR184W, strain ser1, active compounds read low 0.836 | locus YPR163C, strain tif3, active compounds read low 0.911
inactive: locus YAL021C, strain ccr4, active compounds read low 1.01 | locus YAL026C, strain drs2, active compounds read low 0.984 | locus YAL030W, strain snc1, active compounds read low 1.01 | locus YBL061C, strain skt5, active compounds read low 0.992 | locus YBR009C, strain hhf1, active compounds read low 0.982 | locus YBR021W, strain FUR4, active compounds read low 0.965 | locus YBR023C, strain chs3, active compounds read low 1 | locus YBR171W, strain sec66, active compounds read low 1.02 | locus YBR229C, strain ROT2, active compounds read low 0.949 | locus YBR231C, strain swc5, active compounds read low 0.962 | locus YBR279W, strain paf1, active compounds read low 1.01 | locus YCL011C, strain gbp2, active compounds read low 1.01 | locus YCL016C, strain dcc1, active compounds read low 0.972 | locus YCL029C, strain bik1, active compounds read low 0.931 | locus YCL069W, strain vba3, active compounds read low 1.03 | locus YCR088W, strain abp1, active compounds read low 1.02 | locus YDL005C, strain med2, active compounds read low 1.01 | locus YDL035C, strain GPR1, active compounds read low 0.92 | locus YDL040C, strain nat1, active compounds read low 1.02 | locus YDL074C, strain BRE1, active compounds read low 0.842 | locus YDL101C, strain DUN1, active compounds read low 0.939 | locus YDL185W, strain tfp1, active compounds read low 0.936 | locus YDR001C, strain nth1, active compounds read low 1.01 | locus YDR069C, strain doa4, active compounds read low 0.98 | locus YDR137W, strain rgp1, active compounds read low 1.06 | locus YDR159W, strain sac3, active compounds read low 1.01 | locus YDR162C, strain NBP2, active compounds read low 0.873 | locus YDR297W, strain sur2, active compounds read low 0.998 | locus YDR318W, strain mcm21, active compounds read low 0.948 | locus YDR334W, strain swr1, active compounds read low 0.969 | locus YDR335W, strain msn5, active compounds read low 0.968 | locus YDR388W, active compounds read low 0.979 | locus YDR392W, strain spt3, active compounds read low 0.792 | locus YDR502C, strain sam2, active compounds read low 0.984 | locus YEL003W, strain gim4, active compounds read low 0.985 | locus YEL037C, strain rad23, active compounds read low 1 | locus YEL061C, strain CIN8 (second series), active compounds read low 1 | locus YER015W, strain faa2, active compounds read low 1 | locus YER016W, strain bim1, active compounds read low 1.02 | locus YER110C, active compounds read low 0.936 | locus YER111C, strain swi4, active compounds read low 1.02 | locus YER155C, strain BEM2, active compounds read low 0.992 | locus YER167W, strain BCK2, active compounds read low 0.967 | locus YFR010W, strain ubp6, active compounds read low 0.957 | locus YGL078C, strain dbp3, active compounds read low 1.02 | locus YGL086W, strain mad1, active compounds read low 0.964 | locus YGL167C, strain pmr1, active compounds read low 1.02 | locus YGL173C, strain kem1, active compounds read low 1.01 | locus YGL227W, strain vid30, active compounds read low 1.03 | locus YGL240W, strain doc1, active compounds read low 0.92 | locus YGL248W, strain PDE1, active compounds read low 0.964 | locus YGL253W, strain hxk2, active compounds read low 1.01 | locus YGR078C, strain PAC10, active compounds read low 0.95 | locus YGR135W, strain pre9, active compounds read low 0.99 | locus YGR252W, strain gcn5, active compounds read low 0.865 | locus YHR013C, strain ard1, active compounds read low 1.08 | locus YHR027C, strain rpn1, active compounds read low 0.998 | locus YHR030C, strain SLT2, active compounds read low 0.982 and 0.967 | locus YHR079C, strain IRE1 (second series), active compounds read low 0.984 | locus YHR079C, strain IRE1, active compounds read low 0.958 | locus YHR094C, strain hxt1, active compounds read low 0.975 | locus YHR129C, strain ARP1, active compounds read low 0.98 | locus YHR142W, strain chs7, active compounds read low 0.961 | locus YHR200W, strain rpn10, active compounds read low 0.93 | locus YIL066C, strain RNR3, active compounds read low 0.925 | locus YIL073C, strain SPO22, active compounds read low 0.944 | locus YIL125W, strain kgd1, active compounds read low 0.99 | locus YIR030C, strain dcg1, active compounds read low 0.979 | locus YJL092W, strain hpr5, active compounds read low 1.02 | locus YJL095W, strain BCK1 (second series), active compounds read low 0.998 | locus YJL095W, strain BCK1, active compounds read low 0.942 and 0.974 | locus YJL115W, strain asf1, active compounds read low 0.991 | locus YJL134W, strain LCB3, active compounds read low 0.967 | locus YJL154C, strain vps35, active compounds read low 1.02 | locus YJL164C, strain tpk1, active compounds read low 0.983 | locus YJL166W, strain qcr8, active compounds read low 1.02 | locus YJL168C, strain set2, active compounds read low 0.976 | locus YJL187C, strain SWE1 (second series), active compounds read low 0.968 | locus YJL187C, strain SWE1, active compounds read low 1.02 | locus YJR066W, strain TOR1, active compounds read low 0.917 | locus YKL009W, strain mrt4, active compounds read low 0.944 | locus YKL068W, active compounds read low 1 | locus YKL085W, strain MDH1 (second series), active compounds read low 0.991 | locus YKL085W, strain MDH1, active compounds read low 0.991 | locus YKL160W, strain elf1, active compounds read low 1.01 | locus YKL190W, strain CNB1, active compounds read low 0.985 | locus YKR026C, strain gcn3, active compounds read low 1.03 | locus YKR091W, strain srl3, active compounds read low 1.02 | locus YLL001W, strain dnm1, active compounds read low 1 | locus YLL026W, active compounds read low 1.02 | locus YLL041C, strain sdh2, active compounds read low 1 | locus YLR027C, strain aat2, active compounds read low 1.01 | locus YLR039C, strain RIC1, active compounds read low 1 | locus YLR058C, strain SHM2, active compounds read low 0.976 | locus YLR102C, strain apc9, active compounds read low 0.985 | locus YLR113W, strain HOG1, active compounds read low 1 | locus YLR221C, strain rsa3, active compounds read low 1.02 | locus YLR258W, strain gsy2, active compounds read low 1.03 | locus YLR262C, strain YPT6 (second series), active compounds read low 1.02 | locus YLR262C, strain YPT6, active compounds read low 1.06 | locus YLR268W, strain sec22, active compounds read low 0.887 | locus YLR342W, strain FKS1 (second series), active compounds read low 0.944 | locus YLR342W, strain FKS1, active compounds read low 1.02 | locus YLR370C, strain arc18, active compounds read low 1.03 | locus YLR384C, strain iki3, active compounds read low 1.01 | locus YLR418C, strain cdc73, active compounds read low 0.914 | locus YML016C, strain PPZ1, active compounds read low 0.956 | locus YML120C, strain ndi1, active compounds read low 1.04 | locus YML124C, strain tub3, active compounds read low 0.982 | locus YMR058W, strain fet3, active compounds read low 0.988 | locus YMR078C, strain ctf18, active compounds read low 0.967 | locus YMR125W, strain sto1, active compounds read low 1.02 | locus YMR129W, active compounds read low 1.04 | locus YMR205C, strain PFK2, active compounds read low 1.03 | locus YMR223W, strain ubp8, active compounds read low 0.957 | locus YMR231W, strain pep5, active compounds read low 1.01 | locus YMR307W, strain GAS1, active compounds read low 0.932 | locus YNL067W, strain RPL9B, active compounds read low 0.99 | locus YNL071W, strain lat1, active compounds read low 1 | locus YNL183C, strain NPR1, active compounds read low 0.935 | locus YNL209W, strain ssb2, active compounds read low 0.995 | locus YNL233W, strain BNI4, active compounds read low 0.942 | locus YNL250W, strain rad50, active compounds read low 0.936 | locus YNL271C, strain bni1, active compounds read low 0.97 | locus YNL298W, strain CLA4, active compounds read low 0.915 | locus YNL307C, strain MCK1, active compounds read low 0.959 | locus YNL322C, strain KRE1 (second series), active compounds read low 0.998 | locus YNL322C, strain KRE1, active compounds read low 0.99 | locus YNR049C, strain mso1, active compounds read low 1.03 | locus YNR052C, strain pop2, active compounds read low 0.988 | locus YOL012C, strain htz1 0.958 | locus YOL147C, strain pex11, active compounds read low 0.952 | locus YOR001W, strain rrp6, active compounds read low 0.985 | locus YOR061W, strain CKA2, active compounds read low 0.939 | locus YOR069W, strain VPS5, active compounds read low 0.984 | locus YOR070C, strain gyp1, active compounds read low 0.995 | locus YOR080W, strain dia2, active compounds read low 1.01 | locus YOR083W, strain WHI5, active compounds read low 0.955 | locus YOR106W, strain vam3, active compounds read low 0.987 | locus YOR136W, strain idh2, active compounds read low 0.957 | locus YOR144C, strain elg1, active compounds read low 0.95 | locus YOR231W, strain MKK1, active compounds read low 0.983 | locus YOR265W, strain rbl2, active compounds read low 0.996 | locus YOR270C, strain vph1, active compounds read low 0.934 | locus YOR290C, strain snf2, active compounds read low 0.963 | locus YOR316C, strain cot1, active compounds read low 0.99 | locus YPL051W, strain arl3, active compounds read low 0.992 | locus YPL078C, strain atp4, active compounds read low 0.987 | locus YPL106C, strain sse1, active compounds read low 0.921 | locus YPL240C, strain hsp82, active compounds read low 1.01 | locus YPL256C, strain CLN2, active compounds read low 1.03 | locus YPR119W, strain clb2, active compounds read low 0.992 | locus YPR141C, strain kar3, active compounds read low 1 | locus YPR167C, strain met16, active compounds read low 0.995 | strain wtn01, active compounds read low 0.902
